# Assay results from PubChem BioAssay (NCI).
# “And” between values parts separate entries of the source, which are not always exact repeats. Equal values may be shown once. Compounds without any hit were thinned out: in the full panel of roughly 83,000, 20% have a hit.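 Testing used 96-well plates and a 48-hour single-concentration exposure. Example: -40 means 40% of the starting cells died.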 The source made the active and inactive calls. Rule for the calls: active = growth percent below 10; inactive = the rest.
# Tested on: HCC-2998 colon
# Assay: NCI-60 one-dose screen, 48 h (100 = growth as untreated, 0 = no growth, -100 = all killed)
# Conditions: 10 µM unless noted
row,SMILES,growth
1,OCCCc1ccccc1,108% (inactive)
2,S=c1nn[nH]n1C1CCCCC1,113% (inactive)
3,CC1=CC(=O)C=CC1=Nc1ccc(N(C)C)cc1,98.4% (inactive) and 59.1% (inactive)
4,Nc1nc(=S)c2[nH]cnc2[nH]1,6.28% (active)
5,O=c1[nH]c(=S)[nH]n1C(=S)n1[nH]c(=S)[nH]c1=O,99.6% (inactive)
6,CN(C)C(=N)N=C(N)N,115% (inactive)
7,COc1ccc2nccc(Cl)c2c1,115% (inactive)
8,COc1ccc(CCn2cnn3c(=O)c4ccccc4nc3c2=O)cc1OC,104% (inactive) and 111% (inactive)
9,N=C(N=C(N)N)N1CCOCC1,109% (inactive) and 97.1% (inactive)
10,N#CC(=S)Nc1ccc(Cl)c(Cl)c1,20.2% (inactive)
11,O=C1C(=O)c2ccccc2C(O)=C1CC=C(Cl)Cl,61.8% (inactive) and 64.4% (inactive)
12,CCOC(=O)C1=C(C)NC(C)=C(C(=O)OCC)C1,114% (inactive) and 87.1% (inactive)
13,COc1ccc(CCO)cc1,107% (inactive)
14,COc1ccc(/C=N/Nc2nc3ccccc3s2)cc1,104% (inactive)
15,Nc1ccccc1SC1CC(=O)N(c2ccc(I)cc2)C1=O (centres undefined),103% (inactive)
16,Clc1ccc2c(c1)N(C1CCCN(Cc3ccccc3)C1)c1ccccc1S2 (centres undefined),23% (inactive)
17,COc1ccc([N+](=O)[O-])cc1OC,105% (inactive)
18,NC(=O)Cc1nc(O)cc(=O)[nH]1,100% (inactive)
19,N=C(N)N1CCc2ccccc2C1,83.2% (inactive) and 99.2% (inactive)
